CYP2C9 activ: human CYP2C9 activators, primary screen, biochemical, luminescence. recombinant CYP2C9, luciferin-H conversion; hits give high values; factor 1 = untreated enzyme, 0 = blocked. 1.4% of 96,000 active. Cytochrome P450 2C9 (Homo sapiens), P11712. activation factor at 5 µM;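 active means activation factor of 2 or more for CYP2C9 at a 5 µM dose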;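 further: 0 = sulfaphenazole-blocked wells and 1 = vehicle-only wells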
CYP2C19 activ: human CYP2C19 activators, primary screen, biochemical, luminescence; Cytochrome P450 2C19 (Homo sapiens), P33261; recombinant CYP2C19, luciferin-H EGE luminescence; hits give high values; 0 = fully inhibited enzyme, 1 = untreated enzyme; activation factor at 5 µM; 96,000 tested, under 10 active; AID 1025, 2008;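 active means activation factor of at least 2 at 5 µM in the primary screen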;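 further: 0 = wells with 2.5 mM tranylcypromine and 1 = vehicle-only wells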
Cav32 inh: Cav3.2 calcium influx blockers – cell-based, Fluo-4 calcium fluorescence, FDSS, MLSMR library, primary screen; B-score at 10 µM; Voltage-dependent T-type calcium channel subunit alpha-1H (Homo sapiens), O95180; Cav3.2-expressing cells; hits give low values; 4% of 100,000 active;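 active means single-dose well whose peak fluorescence ratio is a statistical outlier from its plate by either plate-standardised score or position-corrected B-score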
Target sequence (O95180 whole entry, looked up): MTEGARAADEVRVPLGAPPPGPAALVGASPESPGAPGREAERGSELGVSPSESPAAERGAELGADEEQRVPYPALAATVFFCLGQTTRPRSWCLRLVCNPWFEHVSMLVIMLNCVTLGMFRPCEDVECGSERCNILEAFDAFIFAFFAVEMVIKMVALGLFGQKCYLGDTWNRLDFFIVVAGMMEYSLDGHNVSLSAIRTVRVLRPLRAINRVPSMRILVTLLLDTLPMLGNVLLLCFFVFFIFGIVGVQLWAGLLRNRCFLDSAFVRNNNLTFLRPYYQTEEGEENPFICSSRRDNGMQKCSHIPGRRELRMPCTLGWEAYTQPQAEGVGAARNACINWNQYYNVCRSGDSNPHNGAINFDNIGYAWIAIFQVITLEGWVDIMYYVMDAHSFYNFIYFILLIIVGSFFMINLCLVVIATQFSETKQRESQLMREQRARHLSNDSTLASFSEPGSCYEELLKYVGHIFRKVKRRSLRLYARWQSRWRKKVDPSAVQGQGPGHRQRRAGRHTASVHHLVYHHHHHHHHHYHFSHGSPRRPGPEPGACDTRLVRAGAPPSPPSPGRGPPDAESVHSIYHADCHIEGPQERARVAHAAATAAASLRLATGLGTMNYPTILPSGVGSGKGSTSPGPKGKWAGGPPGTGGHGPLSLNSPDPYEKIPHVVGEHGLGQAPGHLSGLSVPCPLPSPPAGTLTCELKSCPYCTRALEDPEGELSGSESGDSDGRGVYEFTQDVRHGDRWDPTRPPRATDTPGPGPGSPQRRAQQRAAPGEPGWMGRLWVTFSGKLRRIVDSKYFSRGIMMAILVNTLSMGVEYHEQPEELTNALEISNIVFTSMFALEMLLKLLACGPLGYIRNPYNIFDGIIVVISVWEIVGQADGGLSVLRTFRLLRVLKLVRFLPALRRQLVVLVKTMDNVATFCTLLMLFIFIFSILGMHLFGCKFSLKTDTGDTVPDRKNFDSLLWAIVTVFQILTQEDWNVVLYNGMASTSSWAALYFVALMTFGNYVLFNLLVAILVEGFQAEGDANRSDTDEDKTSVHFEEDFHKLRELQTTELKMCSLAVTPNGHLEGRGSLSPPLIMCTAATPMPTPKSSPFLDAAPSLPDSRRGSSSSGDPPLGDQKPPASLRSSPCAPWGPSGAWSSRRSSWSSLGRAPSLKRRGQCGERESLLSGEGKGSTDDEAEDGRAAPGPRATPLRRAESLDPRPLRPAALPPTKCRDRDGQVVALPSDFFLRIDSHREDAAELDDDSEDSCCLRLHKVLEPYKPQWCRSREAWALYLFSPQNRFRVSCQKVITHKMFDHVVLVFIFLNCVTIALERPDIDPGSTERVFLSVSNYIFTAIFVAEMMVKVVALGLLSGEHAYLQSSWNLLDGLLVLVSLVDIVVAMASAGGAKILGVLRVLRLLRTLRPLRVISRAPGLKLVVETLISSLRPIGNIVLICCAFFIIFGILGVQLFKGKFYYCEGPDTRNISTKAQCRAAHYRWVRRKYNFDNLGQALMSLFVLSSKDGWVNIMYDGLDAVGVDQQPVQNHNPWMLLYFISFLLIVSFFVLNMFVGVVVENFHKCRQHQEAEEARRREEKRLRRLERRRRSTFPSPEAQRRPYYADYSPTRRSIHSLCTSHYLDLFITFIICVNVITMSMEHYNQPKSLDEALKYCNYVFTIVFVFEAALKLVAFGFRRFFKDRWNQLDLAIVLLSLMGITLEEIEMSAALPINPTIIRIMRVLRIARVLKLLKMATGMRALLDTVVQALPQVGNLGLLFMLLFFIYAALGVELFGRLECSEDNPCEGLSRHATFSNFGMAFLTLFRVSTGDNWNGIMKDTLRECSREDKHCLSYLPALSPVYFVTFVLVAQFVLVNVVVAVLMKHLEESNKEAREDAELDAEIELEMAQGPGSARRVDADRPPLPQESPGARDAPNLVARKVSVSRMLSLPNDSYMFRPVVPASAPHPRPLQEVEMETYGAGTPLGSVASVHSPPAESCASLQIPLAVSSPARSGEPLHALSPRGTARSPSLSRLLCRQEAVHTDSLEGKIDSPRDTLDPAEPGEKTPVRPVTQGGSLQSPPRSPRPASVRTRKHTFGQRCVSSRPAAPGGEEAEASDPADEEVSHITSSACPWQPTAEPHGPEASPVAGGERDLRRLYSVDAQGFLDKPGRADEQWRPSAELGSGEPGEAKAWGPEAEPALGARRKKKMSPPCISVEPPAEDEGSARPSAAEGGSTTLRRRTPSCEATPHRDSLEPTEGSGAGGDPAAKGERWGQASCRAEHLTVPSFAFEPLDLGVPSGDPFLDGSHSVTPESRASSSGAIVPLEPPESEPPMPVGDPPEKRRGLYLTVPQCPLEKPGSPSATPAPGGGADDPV
CYP2C19 inh: blockers of cytochrome P450 2C19 activity – biochemical, luminescence, ADME assay, primary screen; P33261; inhibition, % at 5 µM; CYP2C19 Supersomes, luciferin-H EGE luminescence, 30 min; AID 778, 2007; 21% of 96,000 active;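 active means CYP2C19 inhibition above a set limit at 5 µM in the primary screen, cut at about 50% in these data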;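 further: plate controls were negative control wells for no effect and 2.5 mM tranylcypromine positive control for full effect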
CYP2C9 inh: blockers of cytochrome P450 2C9 activity – biochemical, luminescence, ADME assay, primary screen. inhibition, % at 5 µM. 20% of 96,000 active. P11712. AID 777, 2007. CYP2C9 Supersomes, luciferin-H conversion;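 active means blocking of liver enzyme CYP2C9 beyond about 50% at 5 µM, limit read from the data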
Numbers without * were called inactive; nt = no result given. The list is not random: actives were taken first. Their share in the collection is about 27%.

SMILES | CYP2C9 activ | CYP2C19 activ | Cav32 inh | CYP2C19 inh | CYP2C9 inh
Cc1cc(C(=O)Cn2nnc3ccccc3c2=O)c(C)n1-c1c(C)n(C)n(-c2ccccc2)c1=O | 0.8 | 1 | 0.32 | 2 | 23
Cc1ccc(N(CC(N)=O)C2SC(=O)N(Cc3ccccc3)C2=O)cc1 (stereo not given) | 1 | 0.6 | -0.31 | 42 | 0
COc1ccc(C)cc1NC(=O)c1nnn(Cc2cc(C)ccc2C)c1N | 2.4* | 0.8 | -1.7 | 17 | -142
Cc1ccc(CC(=O)NCc2ccc3c(c2)OCO3)cc1 | 0.5 | 0.7 | -0.91 | 34 | 48
COc1cc(C(Nc2ccc3c(c2)OCO3)C(=O)NC2CCCCC2)cc(OC)c1OC (stereo not given) | 0.7 | 0.3 | -3.6 | 74* | 28
CN(C)CCOC(=O)c1cccc(Br)c1 | 1 | 1 | -0.22 | -1 | -3
COc1ccc(NC(C)=O)cc1NC(=O)CSc1nnc(-c2cccnc2)n1C | 1.1 | 1 | -0.86 | 4 | -10
Cc1ccc(S(=O)(=O)N2Cc3ccccc3CC2C(=O)Nn2cnnc2)cc1 (stereo not given) | 0.6 | 0.5 | 0.82 | 55* | 35
CN(C)CCNC=C(C(=O)Nc1ccc(Cl)cc1Cl)C(=O)Nc1ccc(Cl)cc1Cl | 0.6 | 0.8 | 1 | 16 | 43
Cc1nc(NCC2CCCO2)c2nnn(Cc3ccccc3Cl)c2n1 (stereo not given) | 2.2* | 0.4 | 0.011 | 56* | -117
COc1cccc(CNC(=O)CN(C)S(=O)(=O)c2cnc[nH]2)c1 | 0.2 | 0 | 0.08 | 99* | 79*
N#Cc1cnn(Cc2ccc(Cl)cc2)c1N | 0.9 | 0.5 | 0.012 | 55* | 6
NC(=O)c1oc2ccc(Cl)cc2c1NC(=O)CN1CCOCC1 | 0.8 | 0.5 | 1.5 | 52* | 16
CCN(CC)C(=O)CSc1nc2c(sc(=S)n2CC)c(=O)n1-c1ccccc1 | 0.7 | 0.6 | 0.16 | 36 | 34
C=CCOC(=O)COc1ccc2c(C)c(C)c(=O)oc2c1 | 1.4 | 0.4 | 1.2 | 55* | -42
CC(=O)OC1CSc2nc3ccccc3n2C1 (stereo not given) | nt | nt | 1.3 | nt | nt
O=C(c1ccc(N2CCCCS2(=O)=O)cc1)N1CCN(c2ccc(N3CCOCC3)nn2)CC1 | 1 | 1.1 | nt | -10 | 1
COC(=O)C1CCC(C)(C(=O)Nc2ccccc2)C1(C)C (stereo not given) | 0.4 | 0.3 | 0.89 | 68* | 64*
CC(C)=CC(O)C/C(C)=C/COc1ccc2ccc(=O)oc2c1 (stereo not given) | nt | nt | -0.9 | nt | nt
CCOC(=O)c1nnn(-c2nonc2N)c1CN(C)Cc1ccccc1 | 0.2 | 0.7 | nt | 33 | 83*
CCOC(=O)c1ccc(NC(=O)CSc2nnc(C3CC3)n2CC)cc1 | nt | nt | 0.29 | nt | nt
CCC(=O)Nc1ccccc1C(=O)NC1CCCCC1 | 1.6 | 0.7 | -1.1 | 32 | -60
CCN(CC)C(=O)CSc1nc2sc3c(c2c(=O)n1-c1ccc(C)cc1)CC(C)(C)SC3 | 0 | 0.5 | -1.3 | 52* | 96*
CC(C)n1nc(C(=O)Nc2nnc(SCc3c(Cl)cccc3Cl)s2)c2ccccc2c1=O | 0.1 | 0.3 | -1.9 | 66* | 86*
Cc1ccc(S(=O)(=O)Nc2ccc(S(=O)(=O)NC(C)(C)C)cc2)cc1 | 0.1 | 0.5 | -1.6 | 48 | 87*
SMILES | CYP2C9 activ | CYP2C19 activ | Cav32 inh | CYP2C19 inh | CYP2C9 inh
CCCNS(=O)(=O)c1cccc(C(=O)NC2CCCc3ccccc32)c1 (stereo not given) | 0.1 | 0.2 | -0.24 | 78* | 89*
Cc1ccc(Cn2c(C(C)Nc3nc(-c4ccc(Cl)cc4)cs3)nc3cc(C(=O)NCCCO)ccc32)cc1 (stereo not given) | nt | nt | -0.0065 | nt | nt
CCN(CC)C(=O)c1cn(CC)c(=O)c2cc(OC)c(OC)cc12 | 1.1 | 1.2 | -0.13 | -23 | -13
COc1ccc(-c2nnc(-c3ccc(OCC(C)C)cc3)o2)cc1 | 0.8 | 1 | -0.41 | -2 | 19
CC1CCc2cc(F)ccc2N1C(=O)CSc1nnc2c(n1)[nH]c1ccc(F)cc12 (stereo not given) | 0.4 | 0.2 | -1.7 | 77* | 57*
COc1ccc(-c2nn3c(-c4ccccc4)nnc3s2)cc1 | 0.3 | 0.3 | 0.98 | 74* | 70*
COc1ccc(OCCSc2n[nH]c(N)n2)cc1 | 0.8 | 0.5 | -0.15 | 45 | 25
C=C1CCN([C@@H](Cc2ccccc2)C(=O)NCc2ccc(Cl)c(Cl)c2)S(=O)(=O)c2ccccc21 | nt | nt | -0.96 | nt | nt
